Source: PubChem BioAssay (Tox21)
Results filed as inconclusive are left out. Active and inactive are the calls of the source. Unless noted, calls come from the whole dose curve; as a rule, active = well fitted curve in the direction sought with a large enough effect in the repeat runs; inconclusive = weak or mixed curves; inactive = no such curve, though single readings can be large; an effect the other way counts as inactive or inconclusive.

Experiments:
[1] = A CellTox Green Cytotoxicity Assay to monitor cytotoxicity in HepG2 cells - 8 hour (AID 1224890); note: nearly all actives have a fitted effect of over 45% in size; note: potency is the fitted concentration of half-maximal effect
In short: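 HepG2 cells were seeded together with the CellTox Green dye at 600 cells/well, left 5 h at 37 C/5% CO2, then given compounds in DMSO. Fluorescence from dye bound to dead-cell DNA was read repeatedly over 40 h of treatment at 37 C.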

[2] = qHTS assay to identify small molecule antagonists of the estrogen receptor alpha (ER-alpha) signaling pathway using the BG1 cell line in the presence of 0.1 nM 17-beta-estradiol - cell viability counter screen (AID 1259241); note: nearly all actives have a fitted effect of over 40% in size; note: potency is the fitted concentration of half-maximal effect
In short: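 Live-cell protease activity (CellTiter-Fluor fluorescence, 30 min) was read in the same wells after VM7Luc4E2 cells had been exposed to compounds with 0.1 nM 17beta-estradiol for 22 hr at 37C.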

[3] = qHTS assay to identify small molecule antagonists of the androgen receptor (AR) signaling pathway using the MDA cell line in the presence of 0.5 nM R1881 - cell viability counter screen (AID 1259242); note: nearly all actives have a fitted effect of over 45% in size
In short: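 MDA-kb2 cells (human breast carcinoma, stably carrying MMTV-luciferase reporter) were exposed to compounds with 0.5 nM R1881 (final) for 16 hr at 37C, 0% CO2; viability then read as live-cell protease fluorescence (CellTiter-Fluor, 30 min) in the same wells.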

[4] = molecular target: Estrogen receptor (Homo sapiens) (UniProt P03372); assay: qHTS assay to identify small molecule antagonists of the estrogen receptor alpha (ER-alpha) signaling pathway using the BG1 cell line in the presence of 0.1 nM 17-beta-estradiol (AID 1259244); note: nearly all actives have a fitted effect of over 50% in size; note: potency is the fitted concentration of half-maximal effect
Chain of Estrogen receptor (Homo sapiens) (P03372 whole entry, looked up): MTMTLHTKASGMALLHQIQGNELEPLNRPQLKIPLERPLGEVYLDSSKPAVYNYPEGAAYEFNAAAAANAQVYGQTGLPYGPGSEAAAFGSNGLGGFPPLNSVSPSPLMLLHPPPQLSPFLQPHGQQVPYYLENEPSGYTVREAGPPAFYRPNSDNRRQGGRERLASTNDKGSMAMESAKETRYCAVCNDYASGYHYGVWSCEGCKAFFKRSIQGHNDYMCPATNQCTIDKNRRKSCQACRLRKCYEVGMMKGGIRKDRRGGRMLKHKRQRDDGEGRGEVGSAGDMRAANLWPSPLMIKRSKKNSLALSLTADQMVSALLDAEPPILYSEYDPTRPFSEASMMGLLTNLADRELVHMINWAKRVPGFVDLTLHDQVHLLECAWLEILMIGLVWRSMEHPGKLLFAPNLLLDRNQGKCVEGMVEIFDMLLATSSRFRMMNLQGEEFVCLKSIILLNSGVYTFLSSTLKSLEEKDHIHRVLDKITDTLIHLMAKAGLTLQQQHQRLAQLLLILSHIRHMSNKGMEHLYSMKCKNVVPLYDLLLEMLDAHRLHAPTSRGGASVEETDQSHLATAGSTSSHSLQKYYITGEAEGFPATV
In short: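 VM7Luc4E2 cells (endogenous full-length ER-alpha, stable 4xERE-luciferase) were grown 5 days in phenol red-free medium with charcoal-stripped FBS, then exposed 22 h at 37C to compounds plus 0.1 nM (final) 17beta-estradiol; ONE-Glo luminescence read-out.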

[5] = qHTS assay to identify small molecule HDAC inhibitors (AID 1259364); note: nearly all actives have a fitted effect of over 45% in size; note: potency is the fitted concentration of half-maximal effect; for activity change, negative = inhibition: top concentration of the series differs between compounds
In short: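 Wild-type HCT-116 cells were plated overnight, exposed to compounds for 2 h at 37 °C, then given HDAC-Glo class I/II luminogenic reagent for 30 min at room temperature before luminescence was read.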

[6] = qHTS assay to identify small molecule HDAC inhibitors - cell viability counter screen (AID 1259365); note: series mostly up to about 92 µM; nearly all actives have a fitted effect of over 50% in size
In short: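 HCT-116 (wild type), 1,500 cells/well, overnight 37C/5% CO2; compound in DMSO 2hr; CellTiter-Glo 30min RT; luminescence read.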

[7] = qHTS assay to identify small molecule antagonists of the sonic hedgehog signaling (Shh) pathway - cell viability counter screen (AID 1259367); note: nearly all actives have a fitted effect of over 55% in size
In short: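 NIH/3T3-derived Gli1-Luc reporter cells, 2,000/well, plated 4 hr before compound addition, then stimulated with conditioned medium for 24 hr at 37C. Viability measured in the same wells by CellTiter-Fluor fluorescence, reagent added at 23 hr for 1 hr.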

[8] = qHTS assay to identify small molecule agonists of the sonic hedgehog signaling (Shh) pathway (AID 1259368; calls by dose curve; note: series mostly up to about 92 µM; nearly all actives have a fitted effect of over 15% in size)
In short: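 NIH/3T3-derived 3T3Gli1-Luc cells carrying a stably integrated Gli1 response element–firefly luciferase reporter were plated, left 4 hr at 37 C, then given compounds in DMSO for 24 hr. Luminescence was read 30 min after adding luciferase reagent.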

[9] = qHTS assay to identify small molecule antagonists of the sonic hedgehog signaling (Shh) pathway (AID 1259369; calls by dose curve; note: nearly all actives have a fitted effect of over 45% in size; note: potency is the fitted concentration of half-maximal effect)
In short: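 NIH/3T3-derived 3T3Gli1-Luc cells with stably integrated Gli1-Luc reporter were preincubated 4hr at 37 C, then given compounds in DMSO plus Shh conditioned medium and incubated 24hr. Firefly luciferase luminescence read after 30min reagent at room temperature.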

[10] = molecular target: Estrogen receptor beta (Homo sapiens) (UniProt Q92731); assay: qHTS assay to identify small molecule agonists of the estrogen receptor beta (ER-beta) signaling pathway (AID 1259377; active = well fitted activation curve with a large enough effect in the signal ratio in the repeat runs, not every such curve was filed as active; the % refers to the signal ratio)
Chain of Estrogen receptor beta (Homo sapiens) (Q92731 whole entry, looked up): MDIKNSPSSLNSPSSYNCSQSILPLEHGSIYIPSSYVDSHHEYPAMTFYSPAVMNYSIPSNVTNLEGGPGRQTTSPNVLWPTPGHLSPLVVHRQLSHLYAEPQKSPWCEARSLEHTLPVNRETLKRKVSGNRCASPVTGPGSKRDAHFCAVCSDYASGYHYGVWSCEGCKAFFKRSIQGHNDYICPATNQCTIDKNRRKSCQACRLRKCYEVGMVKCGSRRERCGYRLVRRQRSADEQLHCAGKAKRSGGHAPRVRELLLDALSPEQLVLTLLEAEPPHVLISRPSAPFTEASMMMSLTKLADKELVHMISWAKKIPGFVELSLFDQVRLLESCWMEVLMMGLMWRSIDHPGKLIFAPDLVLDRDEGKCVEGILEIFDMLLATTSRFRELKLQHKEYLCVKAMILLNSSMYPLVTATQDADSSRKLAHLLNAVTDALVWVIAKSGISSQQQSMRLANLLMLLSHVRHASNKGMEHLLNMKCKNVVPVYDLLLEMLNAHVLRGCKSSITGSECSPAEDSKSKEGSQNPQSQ
In short: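 Beta-lactamase reporter readout: fluorescence of LiveBLAzer B/G FRET substrate after 2 h at room temperature, following 16 h compound treatment of ER-beta-UAS-bla HEK293T cells at 37C in 2% charcoal-stripped FBS medium.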

[11] = molecular target: Estrogen receptor beta (Homo sapiens) (UniProt Q92731); assay: qHTS assay to identify small molecule antagonists of the estrogen receptor beta (ER-beta) signaling pathway (AID 1259378; active = well fitted inhibition curve with a large enough effect in the signal ratio in the repeat runs, not every such curve was filed as active; the % refers to the signal ratio)
In short: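 ER-beta-UAS-bla HEK293T cells in 2% charcoal-stripped FBS medium treated with compound plus 1nM final 17-beta-estradiol for 16 hr at 37C. Beta-lactamase reporter read by FRET substrate fluorescence after 2 hours at room temperature.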

[12] = qHTS assay to identify small molecule agonists of the androgen receptor (AR) signaling pathway in the presence of an antagonist - cell viability counter screen (AID 1259379); note: series mostly up to about 92 µM; nearly all actives have a fitted effect of over 25% in size
In short: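 MDA-kb2 human breast carcinoma cells (stable MMTV-luciferase, AR/GR responsive) were seeded 3,000 cells/well, pre-incubated 5 hr at 37C without CO2, then given 3.0uM nilutamide and compounds at 15 concentrations for 16 hr. Viability was read by CellTiter-Fluor fluorescence.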

[13] = qHTS assay to identify small molecule agonists of the estrogen receptor beta (ER-beta) signaling pathway - cell viability counter screen (AID 1259380); note: nearly all actives have a fitted effect of over 30% in size; note: potency is the fitted concentration of half-maximal effect
In short: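 ER-beta-UAS-bla HEK293T cells in medium with 2% charcoal-stripped FBS were preincubated 6 hr at 37C, dosed with compound in DMSO for 16 hr, then after the bla read, CellTiter-Glo was added for 30 min at room temperature; luminescence recorded.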

[14] = qHTS assay to identify small molecule antagonists of the estrogen receptor beta (ER-beta) signaling pathway - cell viability counter screen (AID 1259382); note: series mostly up to about 92 µM; nearly all actives have a fitted effect of over 55% in size
In short: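 ER-beta-UAS-bla HEK293T cells (2,000/well, 2% charcoal-stripped FBS) were pre-incubated 6 hr at 37C, then given compound plus 1nM final 17-beta-estradiol for 16 hr. Viability was read in the same wells by CellTiter-Glo luminescence after 30 min at room temperature.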

[15] = molecular target: Estrogen receptor (Homo sapiens) (UniProt P03372); assay: qHTS assay to identify small molecule agonists of the estrogen receptor alpha (ER-alpha) signaling pathway in the presence of an antagonist (AID 1259383; calls by dose curve; note: nearly all actives have a fitted effect of over 15% in size; note: potency is the fitted concentration of half-maximal effect; for activation: top concentration of the series differs between compounds)
In short: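 VM7Luc4E2 cells (endogenous full-length ER-alpha, 4×ERE-luciferase) were precultured 5 days in phenol red-free medium with 10% charcoal-stripped FBS, given 10.0nM ICI-182,780 (final), then treated with compounds at 15 concentrations for 22hr at 37C; luminescence read with ONE-Glo.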

[16] = qHTS assay to identify small molecule agonists or antagonists of the thyroid stimulating hormone receptor (TSHR) signaling pathway - wild type cell line counter screen (AID 1259384; calls by dose curve)
In short: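 Wild-type Hek293 cells, 800/well, 18 h at 37C, then compound with Ro20-1724 for 30 min RT. cAMP by HTRF (cAMP-d2/anti-cAMP cryptate), 1 h RT, fluorescence read. 15 concentrations, triplicates.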

[17] = qHTS assay to identify small molecule agonists of the sonic hedgehog signaling (Shh) pathway - cell viability counter screen (AID 1259366); note: nearly all actives have a fitted effect of over 50% in size
In short: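 CellTiter-Fluor fluorescence read-out, 1 hr at 37C, added after 23hr compound exposure. Cells: 3T3 Gli1-Luc, an NIH/3T3 clone with stably integrated Gli1-Luc reporter, plated 4hr before compound.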
% is set by controls: 0 for no effect and ±100 for the full control effect.

NNS(=O)(=O)c1ccc(Oc2ccc(S(=O)(=O)NN)cc2)cc1
inactive: Potency [1] | Potency [2] | outcome [3] | Potency [4] | Potency [5] | outcome [6] | Potency [7] | Potency [8] | Potency [9] | outcome [10] | Potency [11] | Potency [12] | Potency [13] | outcome [14] | Potency [15] | outcome [16]

COC(=O)c1ccc2cc(C(=O)OC)ccc2c1
active: Potency [9] 9.93 µM
inactive: cytotoxicity increase [1] -0.23% [at 15.8 µM] | activity change, negative = cytotoxicity [2] -8.86% [at 19 µM] | viability change, negative = cytotoxic [3] 1.72% [at 19 µM] | activity change, negative = inhibition [4] -28.1% [at 19 µM] | activity change, negative = inhibition [5] -8.76% [at 19 µM] | activity change, negative = cytotoxicity [6] -11% [at 19 µM] | viability change, negative = cytotoxic [17] 0.624% [at 19 µM] | activity change [8] 6.39% [at 18.9 µM, stronger effect = higher value] | activity change, negative = cytotoxicity [12] 2.92% [at 19 µM] | activity change, negative = cytotoxicity [14] -4.09% [at 19 µM] | activation [15] 0.0917% [at 19 µM] | cAMP activity change [16] 3.63% [at 18.9 µM]

CCOC(=O)C(Br)c1ccccc1 (stereo not drawn)
inactive: Potency [1] | Potency [2] | outcome [3] | Potency [4] | Potency [5] | outcome [6] | Potency [17] | Potency [8] | Potency [9] | outcome [10] | Potency [11] | Potency [12] | Potency [13] | outcome [14] | Potency [15] | outcome [16]

CCCCCCCOC(=O)CCC
inactive: Potency [1] | Potency [2] | outcome [3] | Potency [4] | Potency [5] | outcome [6] | Potency [7] | Potency [8] | Potency [9] | Potency [11] | Potency [12] | outcome [14] | Potency [15] | outcome [16]

CCc1cc(Cl)c(OC)c(C(=O)NC[C@@H]2CCCN2CC)c1O
inactive: Potency [1] | Potency [2] | outcome [3] | Potency [4] | Potency [5] | outcome [6] | Potency [7] | Potency [8] | Potency [12] | outcome [14] | Potency [15]

CN(C)C(=O)NC1(c2ccccc2)CCN(CCC[C@]2(c3ccc(Cl)c(Cl)c3)CCCN(C(=O)c3ccccc3)C2)CC1
inactive: cytotoxicity increase [1] 9.35% [at 15.8 µM] | activity change, negative = cytotoxicity [2] 3.34% [at 19 µM] | viability change, negative = cytotoxic [3] -6.41% [at 19 µM] | activity change, negative = inhibition [4] 3.38% [at 19 µM] | activity change, negative = inhibition [5] -4.11% [at 19 µM] | activity change, negative = inhibition [9] -22.9% [at 19 µM] | activation [10] -0.37% [at 19 µM] | activity, negative = inhibition [11] -8.74% [at 19 µM] | activity change, negative = cytotoxicity [12] -7% [at 19 µM] | activity change, negative = cytotoxicity [14] -18% [at 19 µM] | activation [15] -0.618% [at 19 µM] | cAMP activity change [16] -1.66% [at 18.9 µM]

Cc1nc(N)nc(N)c1-c1ccc(Cl)c(Cl)c1
inactive: Potency [1] | Potency [2] | outcome [3] | Potency [5] | Potency [17] | Potency [7] | Potency [8] | outcome [10] | Potency [12] | Potency [15]
active: Potency [4] 13.3 µM | Potency [13] 2.66 µM

Nc1ccc(Oc2ccc(N)c(N)c2)cc1
inactive: Potency [1] | outcome [3] | Potency [4] | Potency [9] | Potency [12] | outcome [14] | Potency [15] | outcome [16]
active: Potency [2] 48.6 µM | Potency [5] 30.6 µM

O=C(CC(=O)C(F)(F)F)c1ccccc1
active: Potency [15] 9.83 µM
inactive: Potency [1] | Potency [2] | outcome [3] | Potency [4] | Potency [5] | outcome [6] | Potency [17] | Potency [7] | Potency [8] | Potency [9] | outcome [10] | Potency [12] | outcome [14] | outcome [16]

O=S(=O)(O)C(F)(F)F
inactive: Potency [1] | Potency [2] | outcome [3] | Potency [4] | Potency [5] | outcome [6] | Potency [7] | Potency [8] | outcome [10] | Potency [11] | Potency [12] | Potency [13] | outcome [14] | Potency [15] | outcome [16]

CCOc1ccc(NC(N)=O)cc1
inactive: Potency [1] | Potency [2] | outcome [3] | Potency [4] | Potency [5] | outcome [6] | Potency [7] | Potency [8] | Potency [9] | outcome [10] | Potency [11] | Potency [12] | Potency [13] | outcome [14] | Potency [15] | outcome [16]

CCCOCCC
inactive: Potency [1] | Potency [2] | outcome [3] | Potency [4] | Potency [5] | outcome [6] | Potency [17] | Potency [7] | Potency [8] | Potency [9] | Potency [12] | Potency [13] | outcome [14] | Potency [15] | outcome [16]

CC(C)S
inactive: Potency [1] | Potency [2] | outcome [3] | Potency [4] | Potency [5] | Potency [17] | Potency [7] | Potency [8] | Potency [9] | Potency [12] | Potency [13] | outcome [14] | Potency [15] | outcome [16]

CCCCCCCCCCCCOCCOS(=O)(=O)O
inactive: Potency [2] | outcome [3] | Potency [4] | Potency [5] | outcome [6] | Potency [17] | Potency [7] | Potency [8] | Potency [9] | Potency [12] | Potency [15] | outcome [16]
active: Potency [1] 54.9 µM | Potency [13] 48.6 µM

CC(C)OC(C)C
inactive: Potency [1] | Potency [2] | outcome [3] | Potency [4] | Potency [5] | outcome [6] | Potency [17] | Potency [7] | Potency [8] | Potency [9] | Potency [12] | Potency [13] | outcome [14] | Potency [15] | outcome [16]

OCC(CBr)(CBr)CBr
inactive: Potency [1] | Potency [2] | outcome [3] | Potency [4] | outcome [6] | Potency [17] | Potency [8] | Potency [12] | Potency [13] | outcome [14] | Potency [15] | outcome [16]

Cc1c[nH]c(=S)[nH]c1=O
inactive: Potency [1] | Potency [2] | outcome [3] | Potency [4] | Potency [5] | outcome [6] | Potency [17] | Potency [7] | Potency [9] | outcome [10] | Potency [11] | Potency [12] | Potency [13] | outcome [14] | Potency [15]

O=C1CCCCC1C1CCCCC1 (stereo not drawn)
inactive: Potency [1] | Potency [2] | outcome [3] | Potency [4] | Potency [5] | outcome [6] | Potency [17] | Potency [9] | Potency [12] | Potency [13] | outcome [14] | Potency [15] | outcome [16]
